# Compound activity (PubChem BioAssay)
# TDP1 cell CPT = growth inhibition of DT40 Tdp1-/-;hTDP1 cells with camptothecin (screen for TDP1 inhibitors); Potency, µM (highest dose often 46.2 µM), most hits filed as inhibitors; chicken DT40 Tdp1-/-;hTDP1 cells + 20 nM CPT, ATP luminescence, 48 h; hit rate 12% among 420,000; further: nearly all actives have a fitted effect of over 55% in size
#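 Chicken DT40 Tdp1-/- cells stably complemented with human TDP1 were seeded at 400 cells/well in medium containing 20 nM camptothecin, exposed to pin-transferred compounds, and grown at 37 °C for at least 48 hr. Viability was read as ATP luminescence.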
# S-ASM inh = inhibitors of human secretory acid sphingomyelinase. Potency, µM (series often up to 57.5 µM), hits mostly inhibitors. hit rate 0.006% among 340,000. placental ASM, HMU-PC fluorogenic substrate, 60 min
# Target sequence (P17405 47-631 limits assumed): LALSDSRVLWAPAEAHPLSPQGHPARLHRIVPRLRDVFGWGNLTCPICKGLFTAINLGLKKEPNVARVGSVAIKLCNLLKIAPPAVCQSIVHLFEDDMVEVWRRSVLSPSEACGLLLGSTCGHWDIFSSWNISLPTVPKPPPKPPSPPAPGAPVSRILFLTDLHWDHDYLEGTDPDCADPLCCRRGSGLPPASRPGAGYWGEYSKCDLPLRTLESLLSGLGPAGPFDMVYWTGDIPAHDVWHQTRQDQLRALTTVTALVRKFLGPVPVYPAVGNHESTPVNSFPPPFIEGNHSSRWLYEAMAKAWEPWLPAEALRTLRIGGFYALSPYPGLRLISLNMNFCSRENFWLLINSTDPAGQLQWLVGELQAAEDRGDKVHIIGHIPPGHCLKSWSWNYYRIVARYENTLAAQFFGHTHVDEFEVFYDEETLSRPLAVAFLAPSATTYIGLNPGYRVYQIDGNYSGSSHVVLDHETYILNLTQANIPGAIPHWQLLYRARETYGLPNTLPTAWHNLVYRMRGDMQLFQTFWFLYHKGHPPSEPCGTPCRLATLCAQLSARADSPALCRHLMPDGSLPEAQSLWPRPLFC
#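 Fluorogenic HMU-PC substrate (9 uM final) is turned over by placental ASM in 60 min at 37 C after a 10 min compound preincubation. Reaction ended by alkaline stop (pH 10), with fluorescence read at 386/447 nm.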
# TDP1 cell noCPT = qHTS for Inhibitors of human tyrosyl-DNA phosphodiesterase 1 (TDP1): qHTS in cells in absence of CPT. DT40 Tdp1-/- hTDP1 cells, no CPT, ATP luminescence, 48 h. Potency, µM (highest dose often 46.2 µM), usual class: inhibitors. hit rate 15% among 420,000. AID 686978, 2013; further: nearly all actives have a fitted effect of over 55% in size
#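 Readout: luminescence from CellTiter-Glo after 30 min in the dark at RT. Cells: DT40 Tdp1-/- with stable hTDP1, 400/well. Exposure: compounds alone, ≥48 hr, 37 °C.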
# TGFb SMAD3 inh = TGF-b pathway inhibition | hit rate 1.2% among 410,000 | HepG2 CAGA-GFP TGF-b/SMAD3 reporter, GFP fluorescence, 18 h; TGF-beta stimulated, 500 pg/mL final | Potency, µM (titrated, usually from 46.1 µM), actives largely listed as inhibitors; further: nearly all actives have a fitted effect of over 65% in size
#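 Inhibition of TGF-beta-driven CAGA-GFP reporter expression in HEPG2 cells is measured by cellular GFP fluorescence after 18 h stimulation with 500 pg/mL recombinant TGF-beta in 1% FBS medium at 37 degrees C.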
# IL-1B inflam inh = blocks inflammasome-driven IL-1 beta release. THP-1 LPS/ATP IL-1B secretion, AlphaLISA, 16 h; stronger effect = lower value. activity change, % at 57.5 µM. hit rate 4.7% among 360,000; in the data active means activity change below about -50%; inconclusive means mostly about -30% to -49%
#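 Secreted IL-1B measured by AlphaLISA bead assay after 16 h compound exposure of THP-1 cells; compounds (final up to 57.5 uM) added 1 h before LPS (250 ng/mL) and ATP (1.25 mM) stimulation; lower signal means less secretion.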
# HepG2 viability = counter-screen for TGF-b inhibitors: cytotoxicity in HepG2 cells; HepG2 CAGA-GFP viability, ATP luminescence, 18 h; AID 588856; Potency, µM (titrated, usually from 46.1 µM), most hits filed as cytotoxic; hit rate 0.76% among 410,000
#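 CellTiter-Glo luminescence gave cytotoxicity after 18 hours at 37 degrees C. The cells were HepG2 CAGA-GFP in 1% FBS DMEM, stimulated with 500 pg/mL TGF-beta after compound addition. %Activity was normalised to no-cell wells (complete cell-killing) and DMSO (no toxicity), and curves were fitted and classified.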
# Numbers stand for hits; i = inactive; ? = inconclusive; nt = not tested or not shown. Hits are enriched below; roughly 19% of the tested compounds scored in any of these assays. Unless noted, the call rests on the fitted dose curve; in most records, active means well fitted curve in the direction sought with a large enough effect; inconclusive means small, poorly fitted or top-dose-only effect, or another doubt; inactive means no such curve, though single readings can be large; an effect the other way counts as inactive or inconclusive.
SMILES,TDP1 cell CPT,S-ASM inh,TDP1 cell noCPT,TGFb SMAD3 inh,IL-1B inflam inh,HepG2 viability
COc1ccc2[nH]c(=O)c(CN(Cc3nnnn3Cc3ccco3)C3CCCCC3)cc2c1,?,i,16.4µM,i,i,i
CCn1c(C(=O)N2CCC(C(=O)NCCCOC)CC2)cc2sccc21,i,nt,i,?,nt,i
CC(=O)Oc1ccc(C(=O)Cc2ccc3ccccc3n2)c(O)c1C,i,i,i,i,i,i
Cc1ccccc1-c1cnc(C(O)c2cccc(C)c2C)[nH]1 (stereo not drawn),?,nt,?,i,i,i
O=C(C1CC1)N1CCN(c2ccnc3cc(Cl)ccc23)CC1,?,i,?,?,i,i
COc1ccccc1N1CCN(c2nc3ccc(C(=O)c4ccccc4)cc3n3c(C)nnc23)CC1,i,nt,i,i,nt,i
CCOC(=O)c1cc2c(=O)c3cc(C)ccc3oc2nc1C,?,i,15µM,i,i,i
COc1ccc(OC)c(NC(=O)c2ccc(-c3nc(COc4ccccc4)c(C)o3)cc2)c1,?,nt,13µM,i,nt,i
CN1C(=O)[C@@H]2[C@@H]3C[C@@H]([C@H]4ON=C(c5ccc(Cl)cc5)[C@@H]34)[C@@H]2C1=O,i,i,?,i,i,i
Cc1ccc(N2C(=O)[C@@H]3[C@H](C2=O)C2c4ccccc4C=CN2[C@@H]3C(=O)c2ccco2)cc1 (stereo partly drawn),?,i,?,i,i,i
CN(C)CCCNc1cc(-c2ccccc2)nc2cc(-c3cccc(F)c3)nn12,?,i,7.31µM,?,-88.0,i
CCCOc1ccc(C(=O)CCC(=O)Nc2ccc(N3CCN(C)CC3)cc2)cc1,?,i,i,i,i,i
O=C(Nn1c(-c2ccc(Br)cc2)nc2ccccc2c1=O)c1cccnc1,?,i,23.1µM,i,i,i
Cc1ccn2cc(C(=O)Nc3ccc4c(c3)OCCO4)nc2c1,i,i,i,i,-89.1,i
CCc1cccc(NC(=O)Cn2c3[n+](c4ccc(C(F)(F)F)cc42)CCCCC3)c1,?,i,16.4µM,i,-68.3,i
O=[N+]([O-])c1c(Nc2ccccc2O)cc(Cl)c2nonc12,4.6µM,i,3.7µM,4µM,-102,10µM
COCCNC(=O)C1(C)CCN(C(=O)c2ccc(F)c(C)c2)C1 (stereo not drawn),i,nt,i,i,i,i
O=C(O)c1ccc(N/N=C/c2ccnc3ccccc23)cc1,i,i,i,i,?,i
COc1ccc(N2CC(NC(=O)C(c3ccccc3)c3ccccc3)CC2=O)cc1OC (stereo not drawn),?,nt,?,i,nt,i
Cc1cccc(C)c1-n1nnnc1-c1nc2ccccc2[nH]c1=O,?,nt,?,nt,i,nt
COc1ccc(NC(=O)CN2CCc3ccccc3C2)cc1S(=O)(=O)N1CCOCC1,i,i,i,i,i,i
COc1ccc(C2NC(=O)NC(C)=C2C(=O)OC2CCC(C)CC2)cc1 (stereo not drawn),?,i,18µM,?,-65,i
CC(C)Oc1cccc(C(=O)C2CCCN(C(=O)c3ccnn3C)C2)c1 (stereo not drawn),?,i,21µM,i,i,i
Cc1ccc2[nH]c(CSc3nnc(NC(=O)COc4ccccc4Cl)s3)cc(=O)c2c1,?,nt,?,i,nt,i
COc1ccc(-c2cc(C(=O)NCc3cn(C)nc3C)c3ccccc3n2)cc1OC,15µM,i,?,i,i,i
SMILES,TDP1 cell CPT,S-ASM inh,TDP1 cell noCPT,TGFb SMAD3 inh,IL-1B inflam inh,HepG2 viability
O=C(CSc1nc2ccccc2c(=O)n1CCCO)NCc1ccccc1,i,i,i,i,i,i
O=C(c1cccs1)c1c[nH]cc1-c1ccccc1,i,i,i,i,-57,i
O=C(O)/C=C/C(=O)Nc1ccccc1SC(F)(F)C(F)(F)C(F)(F)F,?,i,?,i,-104.3,i
Cc1nn(C)c2c1c(-c1ccccc1)cc(=O)n2Cc1ccc(F)cc1,16µM,nt,?,i,nt,i
CCCCSc1nc(C)cc(C)c1S(=O)(=O)c1ccccc1C,18µM,i,?,?,i,i
CCc1ccc(N(CC)C(=O)c2sc3nc4n(c(=O)c3c2C)CCCC4)cc1,25.9µM,nt,20.6µM,?,nt,i
COC(=O)CN1C(=O)C(C)(C)c2cc(S(=O)(=O)NCc3ccc(Cl)cc3)ccc21,?,nt,i,i,nt,i
CCC(C)NC(=O)CSc1nc2n[nH]c(C)c2c(=N)n1-c1ccc(C)c(Cl)c1 (stereo not drawn),3.3µM,nt,1.6µM,?,nt,i
Cc1ccsc1C1Nc2ccccc2-c2nc3ccccc3n21 (stereo not drawn),?,i,?,i,i,i
COc1c(C)cc(C(O)c2ncc(-c3ccc(Cl)cc3)[nH]2)cc1C (stereo not drawn),?,nt,?,?,i,i
COc1cccc(CNc2nc3ccccc3n2CCN2CCCCC2)c1,13µM,i,?,?,i,i
COc1ccccc1N(C(C)=O)C1=C(Cl)C(=O)c2ccccc2C1=O,0.52µM,nt,0.73µM,i,?,11µM
CCOC(=O)c1cnc2cc(Cl)c(OC)cc2c1NCC1CCCO1 (stereo not drawn),?,i,15µM,i,?,i
CCn1cc(C(=O)N[C@@H](CCSC)C(=O)NCCO)c(=O)c2cc3c(cc21)OCO3,i,i,i,i,i,i
CCCOc1ccc(Cl)cc1/C=C1/C(=O)ON=C1C,29.1µM,i,?,i,i,i
Cc1cccc(-c2nc3cc(NC(=O)c4ccc(OCC(C)C)cc4)ccc3o2)c1,?,nt,?,i,nt,i
COc1ccc(OC)c(CN2CCN(CCc3ccccc3)C(CCO)C2)c1 (stereo not drawn),11.6µM,i,?,i,i,i
OC(CNCc1cccc(Cl)c1)c1ccccc1 (stereo not drawn),i,i,?,i,i,i
COc1ccnc(CSC(N)=Nc2ccccc2OC)c1,?,i,13µM,?,i,i
COc1ccccc1N1CCN(C(=O)c2ccc3c(=O)n(Cc4ccc5c(c4)OCO5)c(=O)[nH]c3c2)CC1,16µM,i,18µM,?,?,i
